Test systems include SR leukemia; RPMI-8226 leukemia; OVCAR-8 ovarian; OVCAR-5 ovarian; OVCAR-4 ovarian; SK-OV-3 ovarian; IGROV1 ovarian; OVCAR-3 ovarian; HS 578T breast; NCI/ADR-RES ovarian; T-47D breast; BT-549 breast; MDA-MB-435 melanoma; SW-620 colon; MCF7 breast; HCT-116 colon; HCC-2998 colon; KM12 colon.
Assay in all cases: NCI-60 one-dose screen, 48 h (100 = growth as untreated, 0 = no growth, -100 = all killed)
What all share (conditions): 10 µM unless noted

Each structure is given as a SMILES string. About 83,000 compounds went through this panel and 20% of them were active in at least one assay; those are over-represented in the sample as a whole.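 Treatment: one concentration, 48 hours, 96-well format. Scoring: percent growth, with anything below 10 considered active.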 Values without a mark were called inactive. The source made the active and inactive calls.

For `C1CCC(N2CN3c4nonc4N4CN(C5CCCCC5)CN5c6nonc6N(C2)C3C45)CC1` (configuration not stated), the growth is 83.8% with SR leukemia; 81.3% in the experiment with RPMI-8226 leukemia; 95.5% with OVCAR-8 ovarian; 102% in the experiment with OVCAR-5 ovarian; 88.9% with OVCAR-4 ovarian; 109% in the experiment on SK-OV-3 ovarian. Besides, the growth with IGROV1 ovarian was 104%; in the experiment with OVCAR-3 ovarian, 101%; in the experiment on HS 578T breast, 86.6%; with NCI/ADR-RES ovarian, 93.3%; in the experiment on T-47D breast, 95.3%; with BT-549 breast, 99.8%. The growth in the experiment with MDA-MB-435 melanoma is 100%; in the experiment on SW-620 colon, 92.8%; with MCF7 breast, 89.1%; in the experiment with HCT-116 colon, 101%; in the experiment with HCC-2998 colon, 98.4%; in the experiment with KM12 colon, 98.8%.
Take `Cc1nn(-c2ccc([N+](=O)[O-])cc2)c2ncnc(N/N=C/c3ccccc3O)c12`: the growth with SR leukemia was 4.55% (active); with RPMI-8226 leukemia, 1.23% (active); with OVCAR-8 ovarian, 14.5%; in the experiment with OVCAR-5 ovarian it was 55.8%; in the experiment with OVCAR-4 ovarian, 16.5%; in the experiment with SK-OV-3 ovarian, 3.11% (active). The growth in the experiment on IGROV1 ovarian is 9.22% (active); in the experiment on OVCAR-3 ovarian, 27.3%; in the experiment on HS 578T breast it was 44%; in the experiment on NCI/ADR-RES ovarian, 6.28% (active); in the experiment on T-47D breast, 11.6%; in the experiment on BT-549 breast it was 30.6%. Further, the growth in the experiment on MDA-MB-435 melanoma was 26.5%; in the experiment with SW-620 colon, 25.1%; with MCF7 breast, 11.9%; in the experiment with HCT-116 colon, 18.1%; with HCC-2998 colon, 40.4%; in the experiment on KM12 colon, 22.3%.
Regarding `CN1c2ccccc2S(=O)(=O)n2c(SCC(=O)Nc3nc4ccc(F)cc4s3)nnc21`, the growth was 59.8% with SR leukemia; 70.1% with RPMI-8226 leukemia; 97.4% with OVCAR-8 ovarian; 113% in the experiment with OVCAR-5 ovarian; 112% in the experiment with OVCAR-4 ovarian; 112% in the experiment with SK-OV-3 ovarian. The growth was -22.6% (active) with IGROV1 ovarian; 124% with OVCAR-3 ovarian; 80.4% in the experiment on HS 578T breast; 89.7% in the experiment with NCI/ADR-RES ovarian; 112% with T-47D breast; 122% with BT-549 breast. Moreover, the growth was 117% with MDA-MB-435 melanoma; 107% with SW-620 colon; 88.2% in the experiment with MCF7 breast; 110% in the experiment with HCT-116 colon; 128% with HCC-2998 colon; 97.7% in the experiment on KM12 colon.
For `CS(=O)(=O)Nc1cc(-c2ccc3ncnc(Nc4ccc5c(cnn5Cc5ccccc5F)c4)c3c2)cnc1Cl`, the growth is 35.4% in the experiment with SR leukemia; 5.17% (active) in the experiment on RPMI-8226 leukemia; 69.7% in the experiment on OVCAR-8 ovarian; 37.9% in the experiment on OVCAR-5 ovarian; 63.4% in the experiment on OVCAR-4 ovarian; 29.9% in the experiment on SK-OV-3 ovarian. Besides, the growth is -15.8% (active) in the experiment with IGROV1 ovarian; 13.1% in the experiment on OVCAR-3 ovarian; 7.95% (active) in the experiment with HS 578T breast; 92.2% with NCI/ADR-RES ovarian; -4.36% (active) with T-47D breast; 14.6% in the experiment with BT-549 breast. Moreover, the growth in the experiment on MDA-MB-435 melanoma was 43.6%; in the experiment on SW-620 colon, 46.8%; in the experiment with MCF7 breast, 13.9%; with HCT-116 colon it was 60.4%; in the experiment with HCC-2998 colon, 59.3%; with KM12 colon, 71.5%.
Consider `COc1cc2c(c(OC)c1OC)C(=O)CC(c1cccc(C(=O)Nc3ccccc3Br)c1)O2` (configuration not stated), for which the growth was 64% in the experiment on SR leukemia; 68.7% in the experiment with RPMI-8226 leukemia; 91.8% in the experiment on OVCAR-8 ovarian; 96.5% with OVCAR-5 ovarian; 70.6% in the experiment with OVCAR-4 ovarian; 95.4% in the experiment with SK-OV-3 ovarian. The growth in the experiment with IGROV1 ovarian is 91.6%; in the experiment on OVCAR-3 ovarian it was 97.6%; in the experiment on HS 578T breast it was 103%; in the experiment on NCI/ADR-RES ovarian, 88.8%; in the experiment on T-47D breast it was 55.4%; in the experiment with BT-549 breast it was 78.8%. Also, the growth in the experiment on MDA-MB-435 melanoma is 83.9%; in the experiment with SW-620 colon, 99.3%; with MCF7 breast, 68.9%; in the experiment on HCT-116 colon, 81.5%; with HCC-2998 colon, 95%; in the experiment on KM12 colon it was 93.5%.
For `COc1ccc(/C=C(/C(=O)N2CCNCC2)c2cc(OC)c(OC)c(OC)c2)cc1O`, the growth was 3.13% (active) in the experiment on SR leukemia; 9.6% (active) with RPMI-8226 leukemia; 52.1% in the experiment on OVCAR-8 ovarian; 86.3% with OVCAR-5 ovarian; 78.7% in the experiment with OVCAR-4 ovarian; 10.1% in the experiment with SK-OV-3 ovarian. Also, the growth is 60.2% in the experiment with IGROV1 ovarian; 10.5% in the experiment with OVCAR-3 ovarian; 26.7% with HS 578T breast; 105% in the experiment on NCI/ADR-RES ovarian; 31.6% in the experiment with T-47D breast; 58.5% with BT-549 breast. For the same molecule, the growth with MDA-MB-435 melanoma was -45% (active); in the experiment on SW-620 colon, 35.1%; in the experiment with MCF7 breast, 23%; with HCT-116 colon, 19.8%; in the experiment on HCC-2998 colon, 78.4%; in the experiment on KM12 colon, 21.3%.
As to `NS(=O)(=O)c1ccc(C(=O)N=Nc2c(O)[nH]c3ccc(Cl)cc23)cc1`, the growth is 95.3% in the experiment with SR leukemia; 98.5% in the experiment on RPMI-8226 leukemia; 95% in the experiment with OVCAR-8 ovarian; 110% in the experiment with OVCAR-5 ovarian; 99.7% in the experiment on OVCAR-4 ovarian; 108% in the experiment on SK-OV-3 ovarian. Further, the growth in the experiment on IGROV1 ovarian is 98.1%; in the experiment on OVCAR-3 ovarian, 113%; with HS 578T breast, 99.5%; in the experiment with NCI/ADR-RES ovarian, 102%; with T-47D breast, 97.2%; in the experiment with BT-549 breast, 98.8%. The growth is 105% in the experiment on MDA-MB-435 melanoma; 100% with SW-620 colon; 89.2% with MCF7 breast; 99.4% in the experiment with HCT-116 colon; 114% with HCC-2998 colon; 102% with KM12 colon.
With `COc1ccc(CNc2ccc3nc(NC(=O)CN4CCCCCC4)sc3c2)cc1`, the growth with SR leukemia is 93.5%; in the experiment on RPMI-8226 leukemia, 55.6%; in the experiment on OVCAR-8 ovarian, 87.8%; in the experiment on OVCAR-5 ovarian it was 95.5%; with OVCAR-4 ovarian, 62.3%; with SK-OV-3 ovarian, 103%. Besides, the growth is 107% with IGROV1 ovarian; 101% in the experiment with OVCAR-3 ovarian; 115% in the experiment with HS 578T breast; 82.9% in the experiment with NCI/ADR-RES ovarian; 42.8% in the experiment on T-47D breast; 86.1% in the experiment on BT-549 breast. For the same molecule, the growth was 94.1% in the experiment with MDA-MB-435 melanoma; 86.7% with SW-620 colon; 69.1% in the experiment on MCF7 breast; 68.6% in the experiment with HCT-116 colon; 109% in the experiment on HCC-2998 colon; 89.2% with KM12 colon.
`COc1cc2c3c(c4c5ccccc5[nH]c4c2c(OC)c1OC)C(=O)N(CCN1CCCCC1)C3=O`: the growth in the experiment with SR leukemia was 21.6%; with RPMI-8226 leukemia, -12% (active); in the experiment on OVCAR-8 ovarian, -35.5% (active); in the experiment with OVCAR-5 ovarian, 52.4%; in the experiment with OVCAR-4 ovarian, 15.7%; with SK-OV-3 ovarian, 54.7%. Moreover, the growth with IGROV1 ovarian was -68.8% (active); with OVCAR-3 ovarian it was -20.7% (active); in the experiment on HS 578T breast it was 52.2%; in the experiment with NCI/ADR-RES ovarian, 24.6%; in the experiment on T-47D breast, 59.5%; with BT-549 breast, 96.6%. Also, the growth is 33.7% with MDA-MB-435 melanoma; -66.4% (active) in the experiment on SW-620 colon; -56.3% (active) with MCF7 breast; -85.6% (active) in the experiment on HCT-116 colon; 22.3% with HCC-2998 colon; -20% (active) in the experiment on KM12 colon.
